# In the supplement of paper PMC10338343:
# ± gives the standard deviation.
# Test system: MILI (PIWIL2) piRISC loaded with L1MC piRNA (26 nt)
# Assay: pre-steady-state target cleavage rate (min^-1); guide: L1MC piRNA 5'p-UAACUAAAUACUAUGCAAGCUGUAGG; MIWI and MILI are mouse PIWI proteins and EfPiwi is from a freshwater sponge; tags in brackets are library labels; higher = faster piRNA-guided slicing of the target
# Details: auxiliary factor: 500 nM mouse GTSF1
# Procedure: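 Cleave-'n-Seq: a library of target RNAs (target site embedded in constant flanks, ACAGCATTCCGCGTTAGTGATATCCG... 5' flank; DNA-blocked outside the site) at 0.1 nM was incubated with 1 nM active mouse MILI or MIWI piRISC (synthetic 5'-monophosphorylated piRNA guide) with or without 500 nM mouse GTSF1 at 33 °C for 1 min to 16 h. Uncleaved targets were sequenced and normalised to non-target controls, and the pooled three trials were fitted to a burst-and-steady-state model to give the pre-steady-state cleavage rate (min^-1; k3 is constrained to at most 1e-4). Sequence is the target site only; target names encode pairing extent (gX:gY) and contiguous / 1-mismatch / 2-mismatch / bulge geometry. Fits with R² ≤ 0 are excluded.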
row,Sequence,pre-steady-state target cleavage rate
1,UCCUGGAUGAGCUUGCAUACUAAUUAGUUA,0.0128 ± 0.0042
2,UCCUGGUACAGCUUGCAUAGUAUAUUAGUUA,0.26 ± 0.039
3,UCCUCCUACAGCUAGCAUAGUAUUUAGAUA,0.144 ± 0.025
4,UCCUGGAUGUGCUUGCUAGUAUUUAGUUA,0.00654 ± 0.0035
5,UCCUGGAUCAGCUUGCAUAGUAUUUAGUUA [g2:g22:cont:t1A],0.267 ± 0.017
6,UCCUGGAUGAGCUUGCAUAGUAUUUAAGUUA,0.153 ± 0.025
7,UCCUGGAUGUCCUUGCAUAGUAAAUAGUUA,0.034 ± 0.0081
8,UCCUGGAACAGCAAGCAUAGUAUUUAGAAA,0.162 ± 0.025
9,UCCUGGAUGUCGUUGCAUAGUAUAUUAGUUA,0.121 ± 0.023
10,UCCUGCUACUCGUUGCAUAGUAUUUAGUUA,0.242 ± 0.014
11,UCCUGCUACUCGUUGCAUAGUAUUUAGAAA,0.179 ± 0.032
12,UCCUGGAUGUGCUUGCAUAGUACUUUAGUUA,0.0231 ± 0.0092
13,UCCUGGUAGUCCUUGCAUAGUAUUUAGUAA,0.113 ± 0.025
14,UCCUGGAUGUGCUUGGUAAGUAUUUAGUUA,0.00666 ± 0.0036
15,UCCUCCUACUGCUUGCAUAGUAAUUAGUUA,0.2 ± 0.014
16,UCCUGGAUCAGCUUAGCAUAGUAUUUAGUUA,0.232 ± 0.018
17,UCCUCCUACAGGUAGCAUAGUAUUUAGUUA,0.273 ± 0.013
18,UCCUCCUAGAGCUUGCAUAGUAUUUAGUAA,0.201 ± 0.021
19,UCCUGGAUGUGCUUGCAUAGGUAUUUAGUUA,0.0061 ± 0.0046
20,UCCUGGAUGUCCUUGCUUAGUAUUUAGUUA,0.0537 ± 0.0095
21,UCCUGCUACAGCUUGCAAAGUAUUUAGUUA,0.13 ± 0.012
22,UCCUGGAUGUGCUUGGAAAGUAUUUAGUUA,0.0377 ± 0.0067

# Same assay, conditions: auxiliary factor: none (no GTSF1)
row,Sequence,pre-steady-state target cleavage rate
1,UCCUGGAUGUCGAACGUAUGUAUUUCAGUUA,< 0.0001
2,UCCUGGUACAGCUUGCAUAGUAUAUUAGUUA,0.0117 ± 0.0038
3,UCCUGGAUGUGCUUGCUAGUAUUUAGUUA,0.00432 ± 0.0028
4,UCCUGGAUCAGCUUGCAUAGUAUUUAGUUA [g2:g22:cont:t1A],0.00864 ± 0.0019
5,UCCUGGAUGAGCUUGCAUAGUAUUUAAGUUA,0.00993 ± 0.0029
6,UCCUGGAUGUCCUUGCAUAGUAAAUAGUUA,0.00497 ± 0.0022
7,UCCUGGAUGUCGUUGCAUAGUAUAUUAGUUA,0.00754 ± 0.0028
8,UCCUGCUACUCGUUGCAUAGUAUUUAGUUA,0.0082 ± 0.0022
9,UCCUGGAUGUGCUUGCAUAGUACUUUAGUUA,0.00627 ± 0.0028
10,UCCUGGUAGUCCUUGCAUAGUAUUUAGUAA,0.00362 ± 0.003
11,UCCUGGAUGUGCUUGGUAAGUAUUUAGUUA,0.00551 ± 0.0023
12,UCCUCCUACUGCUUGCAUAGUAAUUAGUUA,0.00554 ± 0.0017
13,UCCUGGAUCAGCUUAGCAUAGUAUUUAGUUA,0.00685 ± 0.0027
14,UCCUCCUACAGGUAGCAUAGUAUUUAGUUA,0.00904 ± 0.0021
15,UCCUCCUAGAGCUUGCAUAGUAUUUAGUAA,0.00313 ± 0.0024
16,UCCUGGAUGUGCUUGCAUAGGUAUUUAGUUA,0.00533 ± 0.0032
17,UCCUGGAUGUCCUUGCUUAGUAUUUAGUUA,0.00574 ± 0.0022
18,UCCUGCUACAGCUUGCAAAGUAUUUAGUUA,0.00686 ± 0.0019
19,UCCUGGAUGUGCUUGGAAAGUAUUUAGUUA,0.00729 ± 0.002
